For test [1], the system named is Plasmodium falciparum Sir2 (PF13_0152, Sir2A). Briefly: Plasmodium falciparum Sir2A binding compounds – biochemical, small-molecule microarray, 635 nm fluorescence, primary screen (AID 1098).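 Also: score merges spot fluorescence intensity with its signal-to-noise ratio.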 The note with it: fluorescence 635 nm, higher = more signal.
A short description of test [2]: probe aDKK1 binding to arrayed compounds – biochemical, biotinylated probe, 635/667 nm fluorescence, primary screen (AID 1099).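 Also: score merges 667nm spot fluorescence with signal to noise across triplicate slides; reference of the scale not given here.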 The note with it: small-molecule microarray, higher = more signal.
Test [3] is described as follows: probe aCHRDL2 binding to arrayed compounds – biochemical, biotinylated probe, 635/667 nm fluorescence, primary screen (AID 1100). The conditions noted are these: small-molecule microarray, higher = more signal.
Test [4] can be described thus: change in splice reporter luminescence, either direction, cell-based, HEK293, spliceosome inhibition project, primary screen (AID 1101).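 Also: HEK293 cells carrying a splicing-competent luciferase reporter gene; test concentration not given here.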 The note with it: HEK293 splicing luciferase reporter, 24 h, higher = more signal, called active from +8 up or from −8 down.
For test [5], the target named is Fibroblast growth factor 10 (Homo sapiens) (UniProt O15520). Kind of test: compounds binding fibroblast growth factor 10 – biochemical, small-molecule microarray, 635 nm fluorescence, primary screen (AID 1102). The conditions noted are these: FGF10 binding, fluorescence 635 nm, higher = more signal.
Chain of Fibroblast growth factor 10 (Homo sapiens) (O15520 whole entry, looked up): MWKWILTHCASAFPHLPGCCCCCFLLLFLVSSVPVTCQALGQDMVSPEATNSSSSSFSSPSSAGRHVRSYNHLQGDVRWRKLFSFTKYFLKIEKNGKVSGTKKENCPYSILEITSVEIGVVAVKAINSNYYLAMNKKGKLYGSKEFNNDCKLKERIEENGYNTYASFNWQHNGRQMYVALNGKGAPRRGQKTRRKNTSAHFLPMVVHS
Test [6] concerns glycogen synthase kinase-3 (GSK3A per assay name; protocol says GSK3B). Briefly: compounds binding glycogen synthase kinase-3 – biochemical, small-molecule microarray, 635 nm fluorescence, GSK3A, primary screen (AID 1103). Also: the record names both GSK3A and GSK3B. The note with it: fluorescence 635 nm, higher = more signal.
Test [7] concerns the target Epidermal growth factor receptor (Homo sapiens) (UniProt P00533). Kind of test: compounds binding epidermal growth factor receptor – biochemical, small-molecule microarray, 635 nm fluorescence, primary screen (AID 1104).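 Also: score merges 667 nm emission intensity with spot signal to noise over triplicate slides.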 The conditions noted are these: EGFR binding, higher = more signal.
The target in test [8] is Follistatin-related protein 3 (Homo sapiens) (UniProt O95633). Briefly: compounds binding follistatin-related protein 3 – biochemical, small-molecule microarray, 635 nm fluorescence, primary screen (AID 1105).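 Also: score merges emission near 667 nm and signal to noise per printed spot across three slides.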 The conditions noted are these: FSTL3 binding, higher = more signal.
Chain of Follistatin-related protein 3 (Homo sapiens) (O95633 whole entry, looked up): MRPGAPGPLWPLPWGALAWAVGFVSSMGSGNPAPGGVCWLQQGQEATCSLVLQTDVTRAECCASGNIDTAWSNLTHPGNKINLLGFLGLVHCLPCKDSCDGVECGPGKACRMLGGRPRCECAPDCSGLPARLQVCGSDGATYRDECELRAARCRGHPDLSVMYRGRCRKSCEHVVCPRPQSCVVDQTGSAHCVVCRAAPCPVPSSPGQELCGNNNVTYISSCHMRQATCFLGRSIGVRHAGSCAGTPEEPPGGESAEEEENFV
Test [9] addresses Dickkopf-related protein 1 (Homo sapiens) (UniProt O94907). Briefly: small molecules binding DKK1 protein – biochemical, small-molecule microarray, 635 nm fluorescence scan, primary screen (AID 1106).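 Also: score merges emission near 667 nm with signal to noise over three replicate slides.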 The conditions noted are these: higher = more signal.
The subject of test [10] is Inhibin beta A chain (activin A). Briefly: small molecules binding activin A – biochemical, small-molecule microarray, 635 nm fluorescence scan, primary screen (AID 1107).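 Also: mouse activin A protein probed at 4.33 µg/mL on printed slides; score merges bound-protein fluorescence near 667 nm with spot signal-to-noise.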 The note with it: INHBA, higher = more signal.

Each structure is given as a SMILES string. The source made the active and inactive calls.

Chain of Dickkopf-related protein 1 (Homo sapiens) (O94907 whole entry, looked up): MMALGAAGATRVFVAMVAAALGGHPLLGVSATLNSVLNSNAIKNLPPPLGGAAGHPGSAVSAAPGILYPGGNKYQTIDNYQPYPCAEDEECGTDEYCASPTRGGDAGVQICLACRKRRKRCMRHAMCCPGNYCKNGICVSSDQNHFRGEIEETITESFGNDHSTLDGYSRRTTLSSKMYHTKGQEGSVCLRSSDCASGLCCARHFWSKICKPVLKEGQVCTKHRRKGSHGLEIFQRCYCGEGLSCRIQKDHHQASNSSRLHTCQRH
Chain of Epidermal growth factor receptor (Homo sapiens) (P00533 whole entry, looked up): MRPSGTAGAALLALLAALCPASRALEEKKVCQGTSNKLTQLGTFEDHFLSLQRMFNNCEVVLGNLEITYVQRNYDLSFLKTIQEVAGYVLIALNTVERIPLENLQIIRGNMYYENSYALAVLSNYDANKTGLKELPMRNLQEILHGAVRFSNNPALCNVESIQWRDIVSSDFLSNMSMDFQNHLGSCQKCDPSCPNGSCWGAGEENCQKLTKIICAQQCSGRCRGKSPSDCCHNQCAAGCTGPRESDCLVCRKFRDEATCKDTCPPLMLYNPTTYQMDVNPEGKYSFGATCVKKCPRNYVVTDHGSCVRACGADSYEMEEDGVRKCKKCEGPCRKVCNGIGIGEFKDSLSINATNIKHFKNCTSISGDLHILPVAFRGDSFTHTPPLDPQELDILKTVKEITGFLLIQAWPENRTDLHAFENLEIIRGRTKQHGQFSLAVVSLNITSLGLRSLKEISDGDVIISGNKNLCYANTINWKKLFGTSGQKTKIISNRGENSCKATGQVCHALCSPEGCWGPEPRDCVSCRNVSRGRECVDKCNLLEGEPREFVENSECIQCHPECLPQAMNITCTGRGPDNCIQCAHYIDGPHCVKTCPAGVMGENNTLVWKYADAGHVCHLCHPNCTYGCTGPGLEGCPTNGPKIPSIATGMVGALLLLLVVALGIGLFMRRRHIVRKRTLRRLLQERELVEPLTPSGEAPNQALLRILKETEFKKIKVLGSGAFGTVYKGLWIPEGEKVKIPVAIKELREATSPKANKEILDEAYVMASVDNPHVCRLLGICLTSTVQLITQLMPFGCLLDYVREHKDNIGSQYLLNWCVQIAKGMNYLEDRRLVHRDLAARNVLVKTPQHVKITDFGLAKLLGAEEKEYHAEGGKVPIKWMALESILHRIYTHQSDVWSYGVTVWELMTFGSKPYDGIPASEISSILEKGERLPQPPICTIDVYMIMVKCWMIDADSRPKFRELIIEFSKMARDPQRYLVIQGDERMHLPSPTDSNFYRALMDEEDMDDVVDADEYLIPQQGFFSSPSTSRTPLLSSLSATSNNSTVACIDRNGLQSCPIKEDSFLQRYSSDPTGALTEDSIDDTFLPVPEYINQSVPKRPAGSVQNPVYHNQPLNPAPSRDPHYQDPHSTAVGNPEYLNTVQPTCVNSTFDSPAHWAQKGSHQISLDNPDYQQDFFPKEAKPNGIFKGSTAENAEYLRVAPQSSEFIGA

As to `CCOC(=O)C[C@H]1[C@H](OC(=O)c2ccc(-c3ccccc3)cc2)[C@@H](NC(=O)c2ccccc2)c2cc(OCCCO)ccc2N1C(=O)c1ccc2ccccc2n1`, the composite z-score in test [1] was -0.0092; in test [2] it was 0.32; in test [3] it was 0.339; in test [5], 0.47; in test [6], 0.538; in test [7], -0.0158. Further, the composite z-score in [8] was 0.309; in [9], 0.234; in [10], -0.466. For the same compound, in [4], the z-score is 0.00513 (inactive).

For `O=C1C[C@@](C(=O)NCc2ccccc2)(c2ccc([N+](=O)[O-])cc2)[C@@H](c2ccc(CO)cc2)N1CC12CC3CC(CC(C3)C1)C2`, the composite z-score in test [1] was 1.62; in test [2], -0.387; in test [3] it was -0.371; in test [5] it was 1.06; in [6], 1.13; in test [7], 0.385. Further, the figures for the composite z-score in test [8], in test [9] and in [10] were 0.837, 0.0703 and 0.0162, respectively. Besides, the z-score in test [4] was -0.859 (inactive).

Consider `COc1ccc([Si](C)(C)[C@@H]2[C@@H](CCn3cc(CCO)nn3)O[C@]3(C(=O)N(Cc4cccc(N5C(=O)c6cccc7cccc5c67)c4)c4ccccc43)[C@H]2C)cc1`, for which the composite z-score in test [1] is 0.686; in test [2] it was -0.212; in test [3] it was -0.197; in test [5], 0.648; in test [6], 0.433; in test [7] it was 0.0345. Also, the composite z-score in [8] was determined as 0.922; in test [9], 0.135; in test [10] it was 0.546. In [4], the z-score is -1.23 (inactive).

As to `O=C(CS)NCCCCCNC(=O)[C@H]1C[C@H]2C(=O)NCC(=O)N2[C@H]1c1ccc(O)cc1`, the composite z-score in test [1] was 0.394; in test [2], -0.164; in [3] it was 0.699; in test [5] it was -1.04; in test [6] it was -1.32; in test [7] it was -0.641. Further, the values for the composite z-score in test [8], in [9] and in [10] were -0.749, -0.887 and -0.583, respectively. In addition, the z-score in test [4] is -1.35 (inactive).

With `CC(C)OC(=O)C=C1C[C@@H](c2cccc(Cl)c2)O[C@@H](c2cccc(Cl)c2)O1`, the composite z-score in test [1] is 1.31; in [2], 0.471; in test [3], 1.11; in test [5] it was 0.31; in test [6] it was 0.651; in [7], -1.18. Also, the composite z-score in test [8] was -0.901; in test [9], -1.42; in test [10] it was 1.24. For the same compound, the z-score in [4] is 1.35 (inactive).

As for `O=C1C2C=CC(C(O)C=Cc3ccc([N+](=O)[O-])cc3)N(n3cnnc3)C2C(=O)N1Cc1ccccc1` (stereo not given), the composite z-score is 1.53 in [1]; 0.341 in test [2]; 0.832 in test [3]; 0.466 in test [5]; 0.587 in test [6]; -0.0912 in test [7]. For the same compound, the composite z-score in test [8] is 0.906; in test [9] it was 0.377; in test [10], 1.17. The z-score in test [4] was 0.243 (inactive).

As for `O=C1C2C=CC(C(O)c3ccc(F)cc3)N(Nc3ccc([N+](=O)[O-])cc3)C2C(=O)N1c1ccccc1` (stereo not given), the composite z-score in test [1] is 1.38; in test [2], 0.343; in [3], 0.839; in [5], 0.638; in [6] it was 1.07; in test [7], -0.125. For the same compound, the results for the composite z-score in [8], in [9] and in test [10] were 0.558, -0.272 and 0.556, respectively. Moreover, the z-score in [4] was 0.516 (inactive).

Regarding `CN(C)CCCCNC(=O)[C@@H]1C[C@@H]2C(=O)N[C@@H](CCCCN)C(=O)N2[C@@H]1c1ccc(O)cc1`, the composite z-score in test [1] was 1.09; in test [2] it was -0.0238; in test [3], 0.309; in test [5], 0.41; in test [6] it was 1.07; in test [7], 0.606. For the same compound, the figures for the composite z-score in test [8], in test [9] and in [10] were 0.463, 1.26 and 0.684, respectively. Besides, the z-score in test [4] was -0.162 (inactive).

For the compound `COc1ccc(NC(=O)O[C@H]2[C@H](OC(=O)c3cc4ccccc4[nH]3)[C@@H](OC(=O)c3cc4ccccc4[nH]3)[C@@H](OC)O[C@@H]2CO)cc1`, the composite z-score is 1.24 in [1]; -0.0147 in [2]; 0.358 in test [3]; 0.523 in [5]; 0.212 in [6]; -0.245 in test [7]. In addition, the composite z-score is 0.448 in test [8], -0.011 in test [9] and 0.287 in [10]. In test [4], the z-score was -1.07 (inactive).

`O=C(NC1CC1)[C@@H]1c2ccccc2C(=O)N(Cc2cc(F)cc(C(F)(F)F)c2)[C@H]1c1ccc(CO)cc1`: the composite z-score is 1.62 in test [1]; -0.284 in test [2]; 0.447 in test [3]; -0.216 in test [5]; 0.296 in [6]; -1.18 in [7]. Further, the composite z-score in test [8] is -0.317; in test [9], -0.666; in test [10], -0.142. Besides, the z-score in test [4] is 0.191 (inactive).

With `COc1ccccc1CN1C(=O)c2ccccc2[C@@H](C(=O)NCc2ccccc2)[C@@H]1c1ccc(CO)cc1`, the composite z-score in test [1] is 1.48; in test [2], -0.262; in [3], 0.617; in [5], -0.144; in test [6] it was 0.883; in [7], -0.154. For the same compound, the composite z-score in test [8] is -0.113; in [9], -0.258; in [10] it was -0.134. For the same compound, the z-score in test [4] was -0.263 (inactive).

Regarding `C[N+](C)(C)CCCCCCNC(=O)[C@H]1C[C@H]2C(=O)N[C@@H](Cc3ccccc3)C(=O)N2[C@H]1c1cccc(OCCO)c1`, the composite z-score in test [1] is 1.65; in test [2], -0.0429; in test [3], 0.0593; in test [5] it was 0.985; in test [6] it was 1.23; in test [7], 0.227. Moreover, the composite z-score in test [8] is 1.09; in test [9], 0.707; in test [10], 0.279. Moreover, the z-score in [4] is 0.264 (inactive).

Regarding `COc1ccc(C(=O)Nc2ccc(CN3C(=O)[C@]4(O[C@H](CC(=O)N5CCC[C@H]5CO)[C@@H]([Si](C)(C)c5ccc(OC)cc5)[C@@H]4C)c4ccccc43)cc2)cc1`, the composite z-score is 1.46 in test [1]; -0.314 in test [2]; 0.0167 in test [3]; 0.679 in [5]; 0.573 in test [6]; 0.352 in [7]. The values for the composite z-score in test [8], in [9] and in [10] were 0.683, 0.545 and 0.0938, respectively. The z-score in test [4] was 1.76 (inactive).

For the compound `O=C1C2C=CC(C(O)c3c(F)cccc3Cl)N(Nc3ccccc3F)C2C(=O)N1c1ccccc1` (stereo not given), the composite z-score in test [1] was 0.537; in test [2], 0.923; in test [3], 1.09; in [5], 1.28; in test [6], 0.533; in test [7], -0.0195. In addition, the figures for the composite z-score in test [8], in test [9] and in test [10] were 0.551, -0.62 and 0.87, respectively. Moreover, the z-score in test [4] is 1.4 (inactive).

The values are drawn from PubChem BioAssay.
